The source of these data is PubChem BioAssay AID1117282 (The Scripps Research Institute Molecular Screening Center, 2014).

Structures are written as SMILES. The list shows a part of the results. A number with no mark means an inactive call. Activity calls are given as the source filed them.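 Rule for the calls: active = mean inhibition across replicates above a set limit taken from the earlier primary screen (cut at about 11% in these data); inactive = the rest.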

For the experiment, the target named is RNA-editing ligase 1, mitochondrial (Trypanosoma brucei brucei) (UniProt P86926). As to the kind of experiment: TbREL1 RNA ligase inhibitors, confirmation, biochemical, FRET fluorescence, triplicate (AID 1117282).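 Note: 0% = REL1 with substrate and DMSO and 100% = REL1 plus control inhibitor NSC42067.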 Conditions: TbREL1 RNA ligation, at 9.66 µM, stronger effect = higher value.
Chain of RNA-editing ligase 1, mitochondrial (Trypanosoma brucei brucei) (P86926 whole entry, looked up): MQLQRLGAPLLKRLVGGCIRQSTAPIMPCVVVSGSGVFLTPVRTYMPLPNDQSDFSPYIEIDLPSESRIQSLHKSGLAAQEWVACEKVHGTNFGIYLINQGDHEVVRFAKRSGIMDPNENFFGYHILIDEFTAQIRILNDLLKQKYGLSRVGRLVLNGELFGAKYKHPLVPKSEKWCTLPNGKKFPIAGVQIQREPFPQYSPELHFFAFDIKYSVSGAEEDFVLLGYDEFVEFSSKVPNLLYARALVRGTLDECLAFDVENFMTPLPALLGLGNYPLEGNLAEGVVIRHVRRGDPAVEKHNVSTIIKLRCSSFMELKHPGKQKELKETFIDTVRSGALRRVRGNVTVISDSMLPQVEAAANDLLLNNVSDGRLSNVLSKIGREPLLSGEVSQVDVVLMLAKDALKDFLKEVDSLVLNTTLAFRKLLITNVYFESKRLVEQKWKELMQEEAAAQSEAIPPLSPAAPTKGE
The term inhibition denotes the relative decrease from the control value, in per cent. On to `O=C(Nc1cccc(F)c1)NC1CCCCCCC1`, for which the inhibition is 4.12%.

Turning to `COc1c(O)cc2oc(-c3ccc(O)c(O)c3)cc(=O)c2c1O`, the inhibition was 12.7% (active). For `COc1ccc(C(C(=O)Nc2c(C)cccc2C)N2CCN(c3ccc(C)cc3)CC2)cc1` (stereo not given) the value was -1.79%; for `CN1CCN(/N=C2/C(=O)Nc3ccc([N+](=O)[O-])cc32)CC1`, 3.63%; for `CNc1nc(Nc2ccc(C)c(Cl)c2)nc(N)c1[N+](=O)[O-]`, 9.65%.

Turning to `COCc1c(N)c(C)nc(Cl)c1C#N`, the inhibition is 7.44%. In the case of `COc1cc(/C=C/C(=O)n2cnc3ccccc32)cc(OC)c1OC` it was 2.66%; in that of `CC(C)Cn1c(N)c(C(=O)NCc2cccs2)c2nc3ccccc3nc21`, 6.35%; in that of `CC[C@@H](C)[C@@H]1CN([C@@H](C)CN2CCC[C@H]2CN2C(N)=NC[C@H]2C(C)C)C(=N)N1CCc1ccc(Cl)c(Cl)c1`, 13.3% (active). In the case of `CC1(C)CC(N2CCN(C(c3ccccc3)c3ccccc3)CC2)=CC(=[N+]2CCCCC2)C1` it was 16.7% (active); in that of `COC(=O)C1=C(C)N(Cc2cccc(C(F)(F)F)c2)C(=NCc2cccc(C(F)(F)F)c2)NC1c1ccccc1C(F)(F)F` (stereo not given), 19.9% (active).

For `O=C(NCc1ccccc1)[C@@H]1CSC2c3ccccc3C(=O)N21` (stereo not given in full), the inhibition is 3.84%. In the case of `Nc1ccc2nc3c(=O)[nH]c(=S)[nH]c3nc2c1` it was 14.2% (active). In the case of `C=CCn1c(=S)[nH]c2scc(-c3ccco3)c2c1=O` it was 13.8% (active). For `O=C(Nc1nc(-c2ccco2)c(-c2ccco2)s1)c1ccco1` the value was 6.13%.
